Assay results as given in PubChem BioAssay (NCI).
This is part of a sample that, as a whole, favours compounds with a hit. Of some 83,000 tested, about 20% had one in any assay.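 The endpoint reported here, percent growth, reads 100 for growth as untreated, 0 for no net growth and -100 for all cells dead.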 Active and inactive are the calls of the source. The calls were made as follows: active = growth percent below 10; inactive = the rest.

What was measured:
Test in all cases: NCI-60 one-dose screen, 48 h (100 = growth as untreated, 0 = no growth, -100 = all killed)
Conditions in all cases: 10 µM unless noted
NCI-H23 lung = system: NCI-H23 lung
NCI-H226 lung = system: NCI-H226 lung
NCI-H322M lung = system: NCI-H322M lung
HOP-62 NSCLC = system: HOP-62 NSCLC
NCI-H460 lung = system: NCI-H460 lung
NCI-H522 lung = system: NCI-H522 lung
A549/ATCC NSCLC = system: A549/ATCC NSCLC
786-0 renal = system: 786-0 renal
COLO 205 colon = system: COLO 205 colon
HOP-92 NSCLC = system: HOP-92 NSCLC

Measured: growth

C=CCOc1c(Br)cc(Br)cc1Br
inactive: NCI-H23 lung 53.1% | NCI-H226 lung 81.5% | NCI-H322M lung 45% | HOP-62 NSCLC 58.6% | NCI-H460 lung 38.5% | NCI-H522 lung 27.6% | A549/ATCC NSCLC 59.7% | 786-0 renal 102% | COLO 205 colon 103%

CCOC(=O)Nc1ccc2nc(-c3cscn3)[nH]c2c1
inactive: NCI-H23 lung 71.6% | NCI-H226 lung 63.5% | NCI-H322M lung 63.1% | HOP-62 NSCLC 54.1% | NCI-H460 lung 21.7% | NCI-H522 lung 43.7% | A549/ATCC NSCLC 45% | 786-0 renal 67.7% | COLO 205 colon 29%

CC(=O)OC1Oc2cc(C)c(C)cc2-c2oc(=O)c(-c3cc4ccccc4oc3=O)cc21 (stereo not drawn)
inactive: NCI-H23 lung 85.6% | NCI-H226 lung 124% | NCI-H322M lung 126% | HOP-62 NSCLC 109% | NCI-H460 lung 108% | NCI-H522 lung 82.9% | A549/ATCC NSCLC 113% | 786-0 renal 79.7% | COLO 205 colon 121%

CCCc1n(Cc2ccc3ccccc3n2)cc[n+]1Cc1ccc2ccccc2n1
active: COLO 205 colon -43%
inactive: NCI-H23 lung 13% | NCI-H226 lung 38% | NCI-H322M lung 72.1% | HOP-62 NSCLC 51.7% | NCI-H460 lung 34.2% | NCI-H522 lung 22.8% | A549/ATCC NSCLC 62.8% | 786-0 renal 85.3%

CC(=O)O[C@H]1[C@H](CC#CC#CC[C@@H]2C[C@]3(C)[C@H]4CC=C5[C@H]6[C@@H](C)[C@H](C)CC[C@]6(C(=O)NCCCCCCCCN)CC[C@@]5(C)[C@]4(C)CC[C@H]3C(C)(C)[C@H]2OC(C)=O)C[C@]2(C)[C@H]3CC=C4[C@H]5[C@@H](C)[C@H](C)CC[C@]5(C(=O)NCCCCCCCCN)CC[C@@]4(C)[C@]3(C)CC[C@H]2C1(C)C
active: NCI-H226 lung -83.5%
inactive: NCI-H23 lung 99.1% | NCI-H322M lung 106% | HOP-62 NSCLC 96.7% | NCI-H460 lung 103% | NCI-H522 lung 106% | A549/ATCC NSCLC 102% | 786-0 renal 103% | COLO 205 colon 114%

Clc1cc(Br)ccc1-c1ccc(CNCC2CCNCC2)o1
active: NCI-H460 lung 9.35%
inactive: NCI-H226 lung 48.4% | NCI-H322M lung 60.2% | HOP-62 NSCLC 41% | HOP-92 NSCLC 56.3% | NCI-H522 lung 55.3% | A549/ATCC NSCLC 17% | 786-0 renal 42.3% | COLO 205 colon 27.9%

COc1ccc(C2C3=C(COC3=O)N(CCO)c3cc(OC)c(OC)cc32)cc1 (stereo not drawn)
inactive: NCI-H226 lung 101% | NCI-H322M lung 104% | HOP-62 NSCLC 95.7% | NCI-H460 lung 105% | HOP-92 NSCLC 86.9% | NCI-H522 lung 92.8% | A549/ATCC NSCLC 108% | 786-0 renal 96.3% | COLO 205 colon 110%
